# MsrA act: activators of bovine methionine sulfoxide reductase A; activation, % at 10.6 µM; purified bovine MsrA, absorbance read-out; 360,000 tested, 0.3% active; AID 602163; in the data active means activation above about 7.5%;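 further: 0% = vehicle and 100% = reference activator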
# MsrA inhibitor: inhibitors of bovine MsrA | purified bovine MsrA, absorbance read-out | 360,000 tested, 0.75% active | inhibition, % at 15.5 µM; in the data active means inhibition above about 4.5%;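 further: 0% = vehicle wells with enzyme and 100% = reference inhibitor wells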
# rCAG binder: r(CAG) repeat RNA binding. TO-PRO-1 dye displacement fluorescence. inhibition, % at 3 µM. 370,000 tested, 1.3% active;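 active means inhibition above the plate cutoff, the mean of all test compounds on that plate plus 3 SD, cut at about 35% in these data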;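 further: 0% = DMSO alone and 100% = 100 µM mitoxantrone as full dye displacement; higher means more dye released from RNA so lower well fluorescence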
# sPLA2-III inh: Inhibits HGIII-sPLA2 liposome hydrolysis, primary screen | inhibition, % at 12.2 µM | 370,000 tested, 0.56% active | QFRET BODIPY PC-A2 liposome hydrolysis, fluorescence | Q9NZ20;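 active means inhibition above mean plus 3 SD of compounds lying within the high and low control bounds, cut at about 19% in these data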;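 further: 0% = median of test compound wells and 100% = no enzyme DMSO wells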
# Target sequence (Q9NZ20 whole entry, looked up): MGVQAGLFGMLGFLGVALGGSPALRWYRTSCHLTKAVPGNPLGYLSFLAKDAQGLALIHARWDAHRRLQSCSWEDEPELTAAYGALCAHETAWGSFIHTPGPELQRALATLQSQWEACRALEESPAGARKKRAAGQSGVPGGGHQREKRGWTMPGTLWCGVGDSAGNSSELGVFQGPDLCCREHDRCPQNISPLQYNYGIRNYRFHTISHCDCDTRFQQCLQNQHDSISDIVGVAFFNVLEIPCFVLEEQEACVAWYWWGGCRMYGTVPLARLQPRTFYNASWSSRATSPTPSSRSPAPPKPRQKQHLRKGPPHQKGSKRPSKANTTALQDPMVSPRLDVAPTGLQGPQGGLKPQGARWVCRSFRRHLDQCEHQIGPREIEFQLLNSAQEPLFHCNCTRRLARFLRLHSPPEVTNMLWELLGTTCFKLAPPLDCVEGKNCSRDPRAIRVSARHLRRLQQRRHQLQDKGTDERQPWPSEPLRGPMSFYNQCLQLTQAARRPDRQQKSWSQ
# PG9 Ab binder: small molecules binding HIV-1 gp120 antibody PG9; TR-FRET gp120-PG9 antibody binding; inhibition, % at 6.7 µM; 360,000 tested, 0.43% active; in the data active means inhibition above about 8.5%
# PG9 binder conf: PG9 antibody binding, confirmed | TR-FRET PG9 antibody binding, biochemical | shares compounds with PG9 Ab binder | inhibition, % at 6.7 µM | AID 651571 | 1,500 tested, 90% active; in the data active means inhibition above about 9%
# PGV04 counter: PGV04 control antibody binding, counter-screen; shares compounds with PG9 Ab binder; TR-FRET PGV04 antibody-gp120 binding, biochemical; inhibition, % at 6.7 µM; 1,500 tested, 95% active; in the data active means inhibition above about 9.5%
# * = called active by the depositor; x = no result given. In the library only some 3.2% were active in any assay of this set; here they are far more common.
SMILES,MsrA act,MsrA inhibitor,rCAG binder,sPLA2-III inh,PG9 Ab binder,PG9 binder conf,PGV04 counter
O=S(=O)(c1ccc(NC(=S)N/N=C/c2ccc(O)c(O)c2)cc1)N1CCOCC1,-8,1,19,-3,-1,x,x
CCCCOc1cccc(C2/C(=C(\O)c3ccc4c(c3)OCCO4)C(=O)C(=O)N2CCN2CCOCC2)c1 (centres undefined),-5,1,12,-8,10*,18*,31*
CC(C)[C@H]1COc2c3ccccc3nn21,x,x,-1,10,x,x,x
COc1ccc(-c2cc(C(F)(F)F)nc(SCC(=O)NCc3cccs3)n2)cc1,-1,0,0,8,13*,8,9
Cc1ccc(CN2CCSc3ccc(C(=O)NCCCN4CCN(C)CC4)cc32)cc1,-1,0,-3,-11,25*,29*,34*
Oc1cccc(/C=N/N(Cc2ccccc2)c2ccccc2)c1,-2,0,15,-10,0,x,x
C/C(=N\NC(=O)C1COc2ccccc2O1)c1ccc(Cl)s1 (centres undefined),-2,0,-2,-2,24*,6,8
CC(C)CCNC(=O)c1cc2c(=O)[nH]c3ccccc3c2s1,-2,0,3,4,10.0*,17*,21*
Cc1cccc(C)c1NC(=O)C(CCc1ccccc1)n1c(=O)c(-c2ccccc2)nc2ccccc21 (centres undefined),x,0,10,-4,-4,x,x
CC(C)(C)C(=O)Cn1c(=O)n(-c2ccc(F)cc2F)c(=O)c2sccc21,-5,0,-4,0,12*,5,7
Cc1cccc(NC(=O)CSc2nnc(SCc3ccc(Cl)cc3)s2)c1,x,x,7,-22,x,x,x
Cn1c(C(=O)NC2CCCCC2)cc2c(=O)n(C)c3ccccc3c21,1,1,5,14,12*,15*,26*
C/C(=N/NC(=O)C1COc2ccccc2O1)c1ccc(Br)s1 (centres undefined),-5,0,-1,2,-2,x,x
CCOC(=O)Cn1c(=NC(=O)c2sc3ccccc3c2Cl)sc2cc(S(N)(=O)=O)ccc21,-5,1,14,15,9.9*,12*,28*
CC(C)CCNC(=O)C1CCN(c2cncnc2)CC1,x,x,2,0,x,x,x
CCc1ccc2nc3c(c(C(=O)O)c2c1)CCC3,-1,0,3,-6,0,x,x
O=C(NC1CCCCN(Cc2cccc(C(F)(F)F)c2)C1=O)c1ccc(-c2ccccc2)cc1 (centres undefined),x,x,4,3,x,x,x
COC(=O)[C@H](CC(C)C)N(CCCc1cn(Cc2ccccc2)nn1)S(=O)(=O)c1ccccc1Br,x,x,3,-26,x,x,x
CC(CCN1CCC(C(O)(c2ccccc2)c2ccccc2)CC1)Oc1ccccc1C#N (centres undefined),x,x,2,-15,x,x,x
CCc1ccc2[nH]c3nc(C)cc(C)c3c(=O)c2c1,-5,2,0,8,25*,16*,23*
CCOC(=O)[C@@]12CCCC=C1N(CCc1ccc(Cl)cc1)C(=O)[C@H]2CC(=O)NCC1CCCCC1,x,x,4,-20,x,x,x
Cc1cc(Br)c2nc3c(c(C(=O)O)c2c1)CCCCC3,-10,0,-3,10,75*,74*,88*
N/C(=N\c1nc(CSc2nc3ccccc3s2)cc(=O)[nH]1)Nc1ccc(F)cc1,3,0,2,-4,9.3*,27*,40*
CN(C)S(=O)(=O)c1ccc(N2CCCC2)c(C(=O)NCCc2ccc(F)cc2)c1,-7,0,-4,3,-1,x,x
COC(=O)Cn1c(=NC(=O)c2sc3ccccc3c2Cl)sc2cc(S(N)(=O)=O)ccc21,-8,2,-2,-7,11*,22*,28*
SMILES,MsrA act,MsrA inhibitor,rCAG binder,sPLA2-III inh,PG9 Ab binder,PG9 binder conf,PGV04 counter
O=C1C(=O)N(CCN2CCOCC2)C(c2cccc(Cl)c2)/C1=C(\O)c1ccc2c(c1)OCCO2 (centres undefined),-2,2,14,-3,32*,36*,42*
CC(C)(C)OC(=O)N1CCC(N[C@@H](Cc2ccccc2)C(=O)NCCc2c[nH]c3ccccc23)(C(=O)NC2CCCCC2)CC1,x,x,x,-60,x,x,x
CSc1sc(-c2nnc(SCC(=O)Nc3ccc(Cl)cc3)n2C)c2c1C=CCC2,-3,-1,1,-2,29*,38*,52*
NCCC(=O)Nc1ccc(Cl)cc1C(=O)c1ccc[nH]1,x,x,x,6,x,x,x
Cn1c(/C=C/c2ccc(Cl)cc2)nc2ccccc2c1=O,1,1,-4,0,32*,4,7
CC(=O)c1ccc(N2CCN(C(=O)c3ccc(-c4ccccc4)cc3)CC2)cc1,-1,-1,2,-7,26*,44*,54*
CN(CCO)c1cccc2c1S(=O)(=O)N(Cc1cn(Cc3cccc(F)c3)nn1)Cc1ccccc1O2,x,x,5,5,x,x,x
CCCOc1cccc(C2/C(=C(\O)c3ccc4c(c3)OCCO4)C(=O)C(=O)N2CCCn2ccnc2)c1 (centres undefined),-2,0,2,-1,0,x,x
COc1ccc(CCNC(=O)Cn2c(=O)n(-c3ccc(F)cc3F)c(=O)c3sccc32)cc1OC,-4,1,-1,-1,0,x,x
Cc1c(CC(=O)NC(C)C)c(=O)oc2cc3c(cc12)CCC(C)(C)O3,-4,3,-6,3,-1,x,x
CCOC(=O)Cn1c(=NC(=O)CSC(C)=O)sc2cc(OC)ccc21,-10,2,7,1,13*,18*,23*
Cc1cc(NC(=O)COc2cc(F)cc(F)c2)n(-c2ccccc2)n1,x,x,1,5,x,x,x
CCN(CC)S(=O)(=O)c1cccc(C(=O)N/N=C/c2cc(OC)c(O)c(OC)c2)c1,-5,3,0,-9,-4,x,x
COC(=O)c1ccc(NC(=O)CSc2nnc(COc3ccc4c(c3)CCCC4)o2)cc1,-5,0,4,-2,1,x,x
NC(N)=NS(=O)(=O)c1ccc(NC(=S)NC(=O)c2ccc3c(c2)OCO3)cc1,1,0,6,3,9.5*,15*,22*
CC(C)NC[C@@H](O)c1ccc(O)c(O)c1,-6,-1,8,2,-3,x,x
O=C(Nc1nc2c(Br)cc(Br)cc2c(=O)s1)C1CCC1,3,-1,7,4,10*,18*,20*
O=C(Nc1cccc(Cl)c1Cl)C1CCN(c2ncccn2)CC1,0,0,2,4,9.2*,13*,14*
CN(C)S(=O)(=O)c1ccc(N2CCCC2)c(C(=O)NCc2cccc(C(F)(F)F)c2)c1,-3,0,-2,2,12*,17*,25*
Cn1cc(/C=C2\SC(=O)N(c3ccccc3)C2=O)c2ccccc21,-5,0,1,4,-1,x,x
O=C(CN1CCc2onc(-c3cccc(-n4cc(CO)nn4)c3)c2C1=O)N1CCOCC1,x,x,2,1,x,x,x
